From PubChem BioAssay (NCI)
The panel holds about 83,000 compounds, 20% with a hit somewhere; the sample as a whole holds those more often.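 How to read the values: 0–100, growth inhibition (40 = 60% inhibited); 0, no net growth; -100 to 0, cell death (-40 = 40% of starting cells died; -100 = all dead).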 Activity calls are given as the source filed them. How the source made its calls: active means growth percent below 10; inactive means the rest.

Legend:
Assay in all cases: NCI-60 one-dose screen, 48 h (100 = growth as untreated, 0 = no growth, -100 = all killed)
Conditions in all cases: 10 µM unless noted
[1] = system: DU-145 prostate
[2] = system: K-562 leukemia
[3] = system: MALME-3M melanoma
[4] = system: MDA-MB-231 breast
[5] = system: RXF 393 renal
[6] = system: SF-268 CNS
[7] = system: SF-295 CNS
[8] = system: SF-539 CNS
[9] = system: UACC-257 melanoma
[10] = system: M14 melanoma
[11] = system: HCT-15 colon
[12] = system: HT29 colon
[13] = system: SNB-75 CNS
[14] = system: SNB-19 CNS
[15] = system: U251 CNS
[16] = system: PC-3 prostate
[17] = system: SK-MEL-5 melanoma
[18] = system: UACC-62 melanoma
[19] = system: LOX IMVI melanoma
[20] = system: SK-MEL-28 melanoma

Measured: growth

Clc1ccc2c(c1)nnn1c3ncccc3c(Br)c21
active: [13] -3.76%
inactive: [1] 90.9% | [2] 81.8% | [3] 81.8% | [4] 63.9% | [5] 41.5% | [6] 60.9% | [7] 61.9% | [8] 61.9% | [9] 101% | [10] 97.7% | [11] 101% | [12] 93.8% | [14] 89% | [15] 59.4% | [16] 78.6% | [17] 77.3% | [18] 58.3% | [19] 77.5% | [20] 109%

COc1cc(NS(C)(=O)=O)ccc1Cc1c2ccccc2nc2ccccc12
inactive: [1] 11% | [2] 18.2% | [3] 14.8% | [4] 53.2% | [6] 22.4% | [9] 25% | [10] 10% | [11] 18.3% | [13] 21.4% | [14] 25.9% | [15] 18.7% | [16] 55.2% | [18] 26.1% | [20] 50.7%
active: [5] -13.4% | [7] 3.77% | [8] -28.5% | [12] 8.23% | [17] 8.33% | [19] -26.2%

COc1cccc(-c2nc3sccn3c2-c2ccnc(NCCNC(=O)Nc3cccc(C(F)(F)F)c3)n2)c1
inactive: [1] 79.8% | [2] 39.9% | [3] 85.1% | [4] 43.7% | [6] 62.3% | [7] 37.7% | [8] 77.9% | [9] 69.5% | [10] 39.2% | [11] 45.9% | [12] 44.1% | [13] 71.8% | [14] 74.8% | [15] 58.1% | [16] 32.9% | [17] 51.5% | [18] 50.5% | [19] 44.3% | [20] 78.4%
active: [5] 6.3%

O=C(NCCNc1nccc(-c2c(-c3cccc(O)c3)nc3sccn23)n1)c1cc(N2CCOCC2)cc(C(F)(F)F)c1
inactive: [1] 110% | [2] 70.7% | [4] 74.1% | [5] 77.8% | [6] 102% | [7] 84.4% | [8] 101% | [9] 16.7% | [10] 22.4% | [11] 92% | [12] 49.2% | [13] 83.2% | [14] 125% | [15] 105% | [16] 78.2% | [17] 58.4% | [19] 52.3% | [20] 44.4%
active: [3] 3.04% | [18] 8.5%

Cc1cc(C)c(O)c(C(=O)CC(Br)C(=O)O)c1 (stereo not given)
inactive: [1] 95.3% | [2] 84.5% | [3] 111% | [4] 121% | [5] 119% | [6] 95.9% | [7] 101% | [8] 91.2% | [9] 96.2% | [10] 95.1% | [11] 103% | [12] 99.1% | [13] 102% | [14] 108% | [15] 100% | [16] 89.7% | [17] 101% | [18] 95.7% | [19] 93.1% | [20] 101%

CCOc1ccc(NC2=C(Cl)C(=O)c3ccccc3C2=O)cc1
inactive: [1] 102% | [3] 108% | [4] 80.2% | [5] 105% | [6] 94.2% | [7] 94.3% | [8] 90.9% | [9] 97.6% | [10] 68% | [12] 98.2% | [13] 81.3% | [14] 62% | [15] 56.9% | [16] 72.1% | [17] 81.4% | [18] 78.6% | [20] 46.9%
active: [2] -2.3% | [11] -79.9% | [19] -89.7%

CC(Cc1cccc(C(F)(F)F)c1)NCCOC(=O)c1ccccc1 (stereo not given)
inactive: [1] 112% | [2] 94.4% | [3] 104% | [4] 102% | [5] 117% | [6] 99.5% | [7] 98.4% | [8] 116% | [9] 105% | [10] 106% | [11] 105% | [12] 115% | [13] 99.5% | [14] 100% | [15] 104% | [16] 103% | [17] 89.5% | [18] 102% | [19] 96.3% | [20] 107%

COc1cc(C(=O)NNC(=O)c2ccccc2O)cc(OC)c1OC
inactive: [1] 104% | [2] 95.7% | [3] 103% | [4] 87.5% | [5] 99% | [6] 98.1% | [7] 98.2% | [8] 98.5% | [9] 72.4% | [10] 109% | [11] 105% | [12] 80.6% | [13] 79.2% | [14] 93.3% | [15] 91.6% | [16] 70.9% | [17] 86.9% | [18] 81.3% | [19] 102% | [20] 109%

S=C=NP1(N=C=S)=NP(N=C=S)(N=C=S)=NP(N=C=S)(N=C=S)=NP(N=C=S)(N=C=S)=N1 (stereo not given)
inactive: [1] 113% | [2] 86.4% | [3] 91.4% | [4] 105% | [5] 109% | [6] 103% | [7] 97.8% | [8] 94.7% | [9] 94.8% | [10] 93.4% | [11] 103% | [12] 92.9% | [13] 80.7% | [14] 109% | [15] 94.7% | [16] 86.4% | [17] 98.6% | [18] 97.7% | [19] 97.8% | [20] 107%

Cc1cc(SCc2ccc(Cl)cc2Cl)nc(SCc2ccc(Cl)cc2Cl)n1
inactive: [1] 105% | [2] 110% | [3] 88.9% | [4] 101% | [5] 108% | [6] 102% | [7] 95.8% | [8] 98% | [9] 98.8% | [10] 97.5% | [11] 93% | [12] 97.9% | [13] 96.1% | [14] 111% | [15] 105% | [16] 108% | [17] 96.1% | [18] 102% | [19] 99.5% | [20] 98.8%

COc1ccc(-c2ccc(NC(=O)Nc3cccc(C(F)(F)F)c3)c(C)n2)cc1
inactive: [1] 68.8% | [2] 32.5% | [3] 90.6% | [4] 68.6% | [5] 85.9% | [6] 74.5% | [7] 47.6% | [8] 80.8% | [9] 61.4% | [10] 37.2% | [11] 40.9% | [12] 47.7% | [13] 77.6% | [14] 67.8% | [15] 50.2% | [16] 24.4% | [17] 41.6% | [18] 63.9% | [19] 47.7% | [20] 69.3%

COc1cc(-c2nc3ccccc3s2)ccc1OCc1nc2n(n1)S(=O)(=O)c1ccccc1N2c1ccccc1
inactive: [1] 110% | [2] 81.7% | [3] 66.7% | [4] 79.5% | [5] 114% | [6] 102% | [7] 107% | [8] 104% | [9] 112% | [10] 120% | [11] 99.2% | [12] 104% | [13] 103% | [14] 105% | [15] 98.1% | [16] 96.7% | [17] 84.2% | [18] 97.8% | [19] 93.2% | [20] 110%

COc1ccc(Cn2cc(COc3ccc4c5ccnc(C)c5n(CCCc5ccccc5)c4c3)nn2)cc1
inactive: [1] 84.3% | [2] 63.2% | [3] 81.6% | [4] 65.6% | [5] 58.8% | [6] 76.6% | [7] 92.3% | [8] 58.7% | [9] 90.2% | [10] 83.1% | [11] 68.4% | [12] 43.5% | [13] 51% | [14] 84.4% | [15] 64.9% | [16] 74.8% | [17] 79.1% | [18] 34.8% | [19] 70.3% | [20] 76.2%

Cc1ccc2nc(-c3ccc(-n4on4-c4ccc(/C=C/c5ccc(-n6on6-c6ccc(-c7nc8ccc(C)cc8s7)cc6)cc5S(=O)(=O)O)c(S(=O)(=O)O)c4)cc3)sc2c1
inactive: [1] 111% | [2] 99.2% | [3] 101% | [4] 133% | [5] 110% | [6] 99.8% | [7] 110% | [8] 98.7% | [9] 110% | [10] 99.5% | [11] 109% | [12] 113% | [13] 107% | [14] 117% | [15] 115% | [16] 98% | [17] 107% | [18] 105% | [19] 97% | [20] 107%

O=C(COc1ccc(Cl)cc1Cl)N1N=C(c2ccc(Cl)cc2Cl)CC1(O)c1cc(F)c(Cl)cc1Cl (stereo not given)
inactive: [1] 123% | [2] 64.4% | [3] 129% | [4] 136% | [5] 134% | [6] 103% | [7] 117% | [8] 112% | [9] 99% | [10] 94.1% | [11] 158% | [12] 116% | [13] 108% | [14] 88% | [15] 131% | [16] 102% | [17] 80.8% | [18] 156% | [19] 128% | [20] 141%

O=C1COc2ccccc2C(=O)N1CCCCNc1ccccc1
inactive: [1] 96.3% | [2] 68.5% | [3] 102% | [4] 88.8% | [5] 123% | [6] 73.2% | [7] 96.3% | [8] 63.2% | [9] 105% | [10] 99.1% | [11] 90.6% | [12] 81.8% | [13] 106% | [14] 94.1% | [15] 85.7% | [16] 47.2% | [17] 99.3% | [18] 95% | [19] 101% | [20] 103%
